Assay outcomes (PubChem BioAssay)
A selection: hits, their analogues and other compounds. The true share with any hit is near 2%.
MBD2 DNA inh: MBD2-methylated oligo binding inhibition; hit rate 0.31% among 370,000; inhibition, % at 4.4 µM; TR-FRET, MBD2 binding to methylated oligonucleotide; in the data active = inhibition above about 13%
TCR CD3 inh: human TCR-CD3 binding inhibition | TAMRA-labeled TCR probe fluorescence, biochemical | inhibition, % at 9.4 µM | hit rate 0.37% among 360,000;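 also: recombinant mutant TCR 2C K166C tagged with TAMRA read by polarization; 0% = receptor in buffer alone and 100% = receptor with positive control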
LEDGF integ inh: blocks HIV-1 LEDGF/p75-dependent DNA integration | TR-FRET IN-LEDGF/p75 DNA integration, Eu/Cy5 | inhibition, % at 3.7 µM | hit rate 0.64% among 370,000 | AID 743269;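 active = inhibition above the screen-wide mean plus 3 SD, cut at about 13% in these data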;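 also: signal is the Cy5 over europium emission ratio at 671 and 618 nm; 0% = plate median of compound wells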
UHRF1 MBD2 ctr: blocks human UHRF1 binding to methylated DNA; Q96T88; UHRF1 binding to methylated oligo, TR-FRET; inhibition, % at 4.4 µM; hit rate 0.75% among 370,000; in the data active = inhibition above about 21%;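 also: UHRF1 SRA domain binding a hemimethylated CpG hairpin DNA probe; 0% = median of test compound wells and 100% = reference inhibitor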
Rin1-Abl PPI inh: human Rin1-Abl interaction inhibition | TR-FRET Rin1/Abl binding, biochemical | inhibition, % at 7.35 µM | hit rate 0.4% among 360,000 | P00519+Q13671; in the data active = inhibition above about 5%, passing the limit was not always enough
BSA TAMRA ctr: counter-screen for TCR-CD3 interaction inhibitors: BSA probe | hit rate 10% among 1,200 | shares compounds with TCR CD3 inh | TAMRA-labeled BSA probe fluorescence counterscreen | inhibition, % at 9.4 µM; in the data active = inhibition above about 23%;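 also: 0% = buffer low control and 100% = reference high control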
TCR-CD3 inh conf: confirmation of human TCR-CD3 interaction inhibitors | shares compounds with TCR CD3 inh | TAMRA-labeled TCR probe fluorescence binding assay | inhibition, % at 9.4 µM | hit rate 48% among 1,200
Numbers without * were called inactive. Rule as the data show it, unless noted: active = inhibition above about 19%; inactive = the rest.

What do the screens show for `COc1cc(NC(=S)N2CCN(Cc3ccccc3)CC2)cc(OC)c1`?
MBD2 DNA inh: -1; TCR CD3 inh: -8; LEDGF integ inh: -3; UHRF1 MBD2 ctr: -1; Rin1-Abl PPI inh: -1

How did Cc1cc2c(SCC(=O)NCC3CCCO3)ncnc2s1 (stereo not drawn) do in these assays?
MBD2 DNA inh: -7; TCR CD3 inh: 6; LEDGF integ inh: 1; UHRF1 MBD2 ctr: 2; Rin1-Abl PPI inh: -10

How did COc1ccc(-n2c(SCC(=O)Nc3ccccc3)nnc2-c2ccoc2C)cc1 do in these assays?
MBD2 DNA inh: 2; TCR CD3 inh: 5; LEDGF integ inh: 1; UHRF1 MBD2 ctr: 1; Rin1-Abl PPI inh: 1

How did COCCN(C(=O)CC1C(=O)NCCN1Cc1ccc(-c2ccccc2)cc1)C(C)C (stereo not drawn) do in these assays?
MBD2 DNA inh: 4; TCR CD3 inh: 24*; LEDGF integ inh: -1; UHRF1 MBD2 ctr: 3; Rin1-Abl PPI inh: -2; BSA TAMRA ctr: 10; TCR-CD3 inh conf: 6

Results for CCN1C(=O)/C(=C2\SC(=S)N(NC(=O)c3ccccc3O)C2=O)c2ccccc21 ?
MBD2 DNA inh: -4; TCR CD3 inh: 31*; LEDGF integ inh: 1; UHRF1 MBD2 ctr: 1; Rin1-Abl PPI inh: -4; BSA TAMRA ctr: -9; TCR-CD3 inh conf: 15

What do the screens show for `COc1ccc(S(=O)(=O)Nc2cccc3c2O[C@H](CN(C)Cc2ccc(-c4ccccc4)cc2)[C@@H](C)CN([C@H](C)CO)C3=O)cc1`?
MBD2 DNA inh: 1; TCR CD3 inh: 2; LEDGF integ inh: 1; UHRF1 MBD2 ctr: -4; Rin1-Abl PPI inh: 10

How did CCC(CO)Oc1cc(NC(=O)c2ccccc2Cl)c2ncn(C(C)C)c2c1 (stereo not drawn) do in these assays?
MBD2 DNA inh: -1; TCR CD3 inh: 1; LEDGF integ inh: -1; UHRF1 MBD2 ctr: -3; Rin1-Abl PPI inh: 2

Results for Cc1ccc(S(=O)(=O)Nc2ccccc2F)cc1C(=O)NNC(=O)c1ccccc1O ?
MBD2 DNA inh: 3; TCR CD3 inh: 19*; LEDGF integ inh: -8; UHRF1 MBD2 ctr: 2; Rin1-Abl PPI inh: -3; BSA TAMRA ctr: 12; TCR-CD3 inh conf: 25*

What do the screens show for `O=C(NC1CCCCC1)C(C1CC1)n1c(=O)c(-c2cc3ccccc3[nH]2)nc2ccccc21` (stereo not drawn)?
MBD2 DNA inh: -4; TCR CD3 inh: 8; LEDGF integ inh: -4; UHRF1 MBD2 ctr: -2

Results for COc1ccc(NC(=O)C2CCCN2C(=O)OCc2ccccc2)cc1 (stereo not drawn) ?
MBD2 DNA inh: -2; TCR CD3 inh: 6; LEDGF integ inh: 3; UHRF1 MBD2 ctr: -1; Rin1-Abl PPI inh: -2

What do the screens show for `Cc1onc(-c2ccccc2Cl)c1C(=O)NCc1ccc2c(c1)cc(C)n2C`?
MBD2 DNA inh: -2; TCR CD3 inh: 34*; LEDGF integ inh: -4; UHRF1 MBD2 ctr: -4; Rin1-Abl PPI inh: -22; BSA TAMRA ctr: 8; TCR-CD3 inh conf: 4

How did O=C(NNC(=O)c1ccccc1O)c1ccc(Br)cc1 do in these assays?
MBD2 DNA inh: 0; TCR CD3 inh: 23*; LEDGF integ inh: -9; UHRF1 MBD2 ctr: -1; Rin1-Abl PPI inh: -2; BSA TAMRA ctr: -4; TCR-CD3 inh conf: 21*

Results for COc1cccc(S(=O)(=O)NCc2ccc(C(=O)Nc3ccc(Cl)c(Cl)c3)cc2)c1 ?
MBD2 DNA inh: 0; TCR CD3 inh: 35*; LEDGF integ inh: 5; UHRF1 MBD2 ctr: 0; Rin1-Abl PPI inh: -1; BSA TAMRA ctr: -1; TCR-CD3 inh conf: 6

What do the screens show for `Cc1cc(SCC(=O)N/N=C/c2ccc(O)c(O)c2)nc2ccccc12`?
MBD2 DNA inh: 0; TCR CD3 inh: 26*; LEDGF integ inh: -4; UHRF1 MBD2 ctr: -1; Rin1-Abl PPI inh: -2; BSA TAMRA ctr: -10; TCR-CD3 inh conf: 39*

Results for COc1cc(N=C2C(=O)N3c4c(cccc42)C(C)=CC3(C)C)cc(OC)c1 ?
MBD2 DNA inh: -13; TCR CD3 inh: 8; LEDGF integ inh: 5; UHRF1 MBD2 ctr: -13; Rin1-Abl PPI inh: -7

Results for COc1ccccc1OCC(=O)NNC(=O)CCCC(=O)NNC(=O)COc1ccccc1OC ?
MBD2 DNA inh: -1; TCR CD3 inh: 26*; LEDGF integ inh: -1; UHRF1 MBD2 ctr: 0; Rin1-Abl PPI inh: 2; BSA TAMRA ctr: -18; TCR-CD3 inh conf: 5

What do the screens show for `C=CCn1c(SCC(=O)c2ccc(O)c(O)c2)nnc1-c1cccc(OC)c1`?
MBD2 DNA inh: -3; TCR CD3 inh: 20*; LEDGF integ inh: -1; UHRF1 MBD2 ctr: -1; Rin1-Abl PPI inh: 1; BSA TAMRA ctr: -7; TCR-CD3 inh conf: 17

Results for Cc1ccc(C(=O)N(C)[C@H]2C[C@H]3c4[nH]c5c(-c6cccc(C)c6)cccc5c4CCN3C[C@H]2[C@H](C)O)cc1 ?
MBD2 DNA inh: 0; LEDGF integ inh: -5; UHRF1 MBD2 ctr: -4

How did CCCOc1ccc(/C=N/NC(=S)Nc2ccccc2[N+](=O)[O-])c(O)c1 do in these assays?
MBD2 DNA inh: -5; TCR CD3 inh: 27*; LEDGF integ inh: 2; UHRF1 MBD2 ctr: -9; BSA TAMRA ctr: -12; TCR-CD3 inh conf: 8

How did CC1(C(=O)NS(=O)(=O)c2cccc(OC(F)F)c2)CCN1C(=O)c1ccco1 (stereo not drawn) do in these assays?
MBD2 DNA inh: -4; TCR CD3 inh: -3; LEDGF integ inh: 2; UHRF1 MBD2 ctr: -1; Rin1-Abl PPI inh: -1

What do the screens show for `Cc1cc2cc(CNC(=O)COc3ccccc3)ccc2n1C`?
MBD2 DNA inh: 1; TCR CD3 inh: 27*; LEDGF integ inh: 0; UHRF1 MBD2 ctr: 11; Rin1-Abl PPI inh: -5; BSA TAMRA ctr: 14; TCR-CD3 inh conf: 9

How did CCN(CC)S(=O)(=O)c1ccc(C(C)NC(=O)Cc2c[nH]c3ccccc23)cc1 (stereo not drawn) do in these assays?
MBD2 DNA inh: -1; TCR CD3 inh: -1; LEDGF integ inh: -3; UHRF1 MBD2 ctr: 3; Rin1-Abl PPI inh: 0

How did Cc1ccc(S(=O)(=O)NCc2ccc3c(c2)cc(C)n3C)cc1 do in these assays?
MBD2 DNA inh: -2; TCR CD3 inh: 42*; LEDGF integ inh: 5; UHRF1 MBD2 ctr: 0; Rin1-Abl PPI inh: -1; BSA TAMRA ctr: 6; TCR-CD3 inh conf: 6

What do the screens show for `O=C(CNC(=O)c1cccc(Br)c1)N/N=C/c1cc(Br)cc(Br)c1O`?
MBD2 DNA inh: 0; TCR CD3 inh: 48*; LEDGF integ inh: 0; UHRF1 MBD2 ctr: -3; Rin1-Abl PPI inh: 5; BSA TAMRA ctr: -13; TCR-CD3 inh conf: 36*

What do the screens show for `CC(C)C[C@H]1COc2cc(N3CCSCC3)ccc2S(=O)(=O)N1C`?
MBD2 DNA inh: -3; LEDGF integ inh: -1; UHRF1 MBD2 ctr: 1

Results for O=C(COC(=O)CCN1C(=O)c2ccccc2C1=O)Nc1ccccc1[N+](=O)[O-] ?
MBD2 DNA inh: 1; TCR CD3 inh: 2; LEDGF integ inh: 7; UHRF1 MBD2 ctr: -1; Rin1-Abl PPI inh: -1

Results for COCCNC(=O)c1c(N)[nH]c(C(=O)c2ccc(Br)cc2)c1-c1c(OC)ccc2ccccc12 ?
MBD2 DNA inh: -1; LEDGF integ inh: -2; UHRF1 MBD2 ctr: -4
